# Results reported in PubChem BioAssay (Tox21).
# Values joined by “and” are separate entries in the source; they are usually repeats but may differ in a detail not shown here. Equal values may be shown once. Inconclusive results are not listed. Where a call stands in place of a potency, no number is given. A structure can be active in one record and inactive in another. Active and inactive are the calls of the source. Unless noted, calls follow the shape of the dose curve; as a rule, active = well fitted curve in the direction sought with a large enough effect in the repeat runs; inconclusive = weak or mixed curves; inactive = no such curve, though single readings can be large; an effect the other way counts as inactive or inconclusive.
# Assays:
# [1] = biological target: Retinoic acid receptor RXR-alpha (Homo sapiens) (UniProt P19793); test: qHTS assay to identify small molecule agonists of the RXR signaling pathway (AID 1159527; calls by dose curve; also: nearly all actives have a fitted effect of over 35% in size; also: potency is read from the fitted curve at half-maximal effect)
# Sequence of Retinoic acid receptor RXR-alpha (Homo sapiens) (P19793 whole entry, looked up): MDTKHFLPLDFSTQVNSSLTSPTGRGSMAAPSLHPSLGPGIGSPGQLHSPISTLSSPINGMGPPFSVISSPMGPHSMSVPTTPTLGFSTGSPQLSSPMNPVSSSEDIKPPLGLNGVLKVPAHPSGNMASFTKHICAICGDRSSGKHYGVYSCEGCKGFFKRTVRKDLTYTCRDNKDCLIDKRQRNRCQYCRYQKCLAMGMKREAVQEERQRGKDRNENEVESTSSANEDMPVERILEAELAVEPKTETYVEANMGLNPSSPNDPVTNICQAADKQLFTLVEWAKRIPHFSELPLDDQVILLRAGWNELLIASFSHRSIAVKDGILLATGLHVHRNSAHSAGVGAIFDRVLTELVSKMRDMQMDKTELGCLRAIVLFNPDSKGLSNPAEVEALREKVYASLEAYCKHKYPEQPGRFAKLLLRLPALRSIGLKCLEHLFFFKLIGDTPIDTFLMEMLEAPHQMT
# How it was run: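 Agonist mode; 9-cis retinoic acid positive control. HEK 293T UAS-bla reporter cells, 2% charcoal-stripped FBS, 16 hr compound exposure at 37 C/5% CO2. LiveBLAzer B/G FRET substrate 2 hr RT; ex 405, em 460/530 nm.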
# [2] = qHTS assay to identify small molecule agonists of the RXR signaling pathway - cell viability counter screen (AID 1159529); also: nearly all actives have a fitted effect of over 50% in size
# How it was run: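 Luminescence from CellTiter-Glo (30 min, RT) measured viability in the same wells as the beta-lactamase reporter readout. Cells: GeneBLAzer RXR-alpha HEK 293T, 2% charcoal-stripped FBS. Compound exposure 16 hr, 37 C.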
# [3] = qHTS assay to identify small molecule antagonists of the retinoid acid receptor (RAR) signaling pathway - cell viability counter screen (AID 1159551); also: nearly all actives have a fitted effect of over 35% in size
# How it was run: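 Retinol-stimulated (1 uM final) C3RL4 cells, compound 6 h, 37 C; readout CellTiter-Glo luminescence (ATP) after 30 min RT incubation.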
# [4] = qHTS assay to identify small molecule antagonists of the retinoic acid receptor (RAR) signaling pathway (AID 1159552; also: nearly all actives have a fitted effect of over 50% in size)
# How it was run: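 Luminescence from a RARE luciferase reporter in C3RL4 cells served as read-out. Cells received compounds together with 1 uM final retinol and incubated 6 hr at 37 C before detection reagent was added for 30 min at room temperature.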
# [5] = qHTS assay to identify small molecule agonists of the retinoic acid receptor (RAR) signaling pathway (AID 1159553); conditions: C3RL4 RARE luciferase reporter, agonist, 6 h; also: potency is read from the fitted curve at half-maximal effect
# How it was run: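 Reporter readout comes from luciferase under RARE control in C3RL4 cells; compound exposure lasts 6 hr at 37 C in 5% CO2, and luminescence is recorded following a 30 min room-temperature incubation with reagent.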
# [6] = qHTS assay to identify small molecule antagonists of the estrogen related receptor (ERR) signaling pathway - cell viability counter screen (AID 1224818);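 also: viability measured after 17.5 h of compound exposure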
# Description: National Center for Advancing Translational Sciences [NCATS]
# NIH Chemical Genomics Center [NCGC]
# U.S. Environmental Protection Agency [EPA]
# National Institutes of Environmental Health Sciences [NIEHS]
# National Toxicology Program [NTP]
# U.S. Food and Drug Administration [FDA]
# Estrogen related receptors (ERRs), the first orphan nuclear receptors discovered, play an important role in the control of cellular energy metabolism. ERRs are required for high-energy production in response to the environmental challenges. ERR-alpha was also identified as an adverse marker for breast cancer progression; ERR-alpha-positive tumors have a poor prognosis. To screen and to identify environmental compounds that perturb the ERR signaling pathways could provide valuable information for potential therapeutic or preventive measures in the treatment of metabolic disease. To differentiate true ERR antagonists or agonist from cytotoxic substances, the assay is multiplexed with cell viability assay.
# Tox21 Assay Protocol Summary:
# The ERR cells were dispensed at 2,000 cells/5 ul/well in 1536-well white plates using a Multidrop dispenser. After the assay plates were incubated at a 37 C/5% CO2 incubator for 6 hours, 23 nL of compounds dissolved in DMSO, positive and negative controls or DMSO only was transferred to the assay plate by a pin tool. The plates were incubated at 37 C for 17.5 hours. 1 ul/well of CellTiter-Fluor reagent was added into the assay plates using a Flying Reagent Dispenser. After 30 min incubation at 37 C/5% CO2, the fluorescence intensity in the plates was measured using a ViewLux plate reader.
# [7] = qHTS assay to identify small molecule antagonists of the estrogen related receptor (ERR) signaling pathway (AID 1224819;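 also: luminescence from an ERR-driven luciferase reporter measured with One-Glo reagent; nearly all actives have a fitted effect of over 50% in size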)
# How it was run: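 Luminescence readout (One-Glo, 30 min, RT) of ERR cell line after 18 h compound exposure at 37 C; cells seeded 2,000/well, pre-incubated 6 h, compounds pinned from DMSO stocks.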
# [8] = qHTS assay to identify small molecule agonists of the estrogen related receptor (ERR) signaling pathway (AID 1224820); also: potency is read from the fitted curve at half-maximal effect
# How it was run: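 ERR reporter cell line (from NTP), 2,000 cells/well, incubated 6 h before compound addition, then 18 h at 37 C. Luminescence measured 30 min after One-Glo reagent at room temperature.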
# [9] = system: estrogen-related receptor alpha (ERRalpha) with PGC-1alpha coactivator, human; test: qHTS assay to identify small molecule antagonists of the estrogen related receptor signaling pathway with the pleiotropic PPARgamma coactivator (PGC) (AID 1224821; calls by dose curve;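 also: lower luminescence signal means antagonism of PGC/ERR signalling; nearly all actives have a fitted effect of over 50% in size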)
# How it was run: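 PGC/ERR reporter cell line, plated 6 h before compound addition, then exposed 18 h at 37 °C. Luciferase activity read by luminescence 30 min after One-Glo addition; decrease indicates antagonism.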
# [10] = qHTS assay to identify small molecule antagonists of the estrogen related receptor signaling pathway with the pleiotropic PPARgamma coactivator (PGC) cell viability counter screen (AID 1224822;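 also: viability read after 17.5 h compound exposure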)
# How it was run: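 PGC/ERR cells were plated at 2,000 per well and allowed 6 h to settle before compound addition. Following 17.5 h at 37 C, CellTiter-Fluor reagent was added and fluorescence was read 30 min later.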
# [11] = activation: at 73.3 µM (top of the series) unless noted
structure (smiles),measurement,setting,value
CCCCC(CC)COC(=O)c1ccc(C(=O)OCC(CC)CCCC)c(C(=O)OCC(CC)CCCC)c1 (stereo not drawn),Potency,[1],inactive
same,Potency,[2],inactive
same,Potency,[3],inactive
same,Potency,[4],inactive
same,Potency,[5]; [11],inactive
Oc1cc(Cl)ccc1Cl,Potency,[1],inactive
same,Potency,[2],inactive
same,Potency,[3],inactive
same,Potency,[4],inactive
same,Potency,[5]; [11],inactive
CCOc1cc(Oc2ccc(C(F)(F)F)cc2Cl)ccc1[N+](=O)[O-],Potency,[1],inactive
same,Potency,[2],inactive
same,Potency,[3],inactive
same,Potency,[4],inactive
same,Potency,[5]; [11],inactive
COP(=S)(OC)Oc1cc(Cl)c(Cl)cc1Cl,Potency,[1],inactive
same,Potency,[2],inactive
same,Potency,[3],inactive
same,Potency,[4],inactive
same,Potency,[5]; [11],inactive
c1ccc(N=Nc2ccccc2)cc1,Potency,[1],inactive
same,Potency,[2],inactive
same,Potency,[3],inactive
same,Potency,[4],inactive
same,Potency,[5]; [11],inactive
NCc1cccnc1,Potency,[1],inactive
same,Potency,[2],inactive
same,Potency,[3],inactive
same,Potency,[4],inactive
same,Potency,[5]; [11],inactive
Cc1cc(C)cc(C)c1,Potency,[1],inactive
same,Potency,[2],inactive
same,Potency,[3],inactive
same,Potency,[4],inactive
same,Potency,[5]; [11],inactive
Cc1ccccc1[N+](=O)[O-],Potency,[1],inactive
same,Potency,[2],inactive
same,Potency,[3],inactive
same,Potency,[4],inactive
same,activation,[5]; [11],0.464% [at 94.8 µM] (active)
same,activation,[5]; at 73.3 µM (top of the series),1.75% (inactive)
COP(=S)(OC)Oc1ccc([N+](=O)[O-])cc1,Potency,[1],inactive
same,Potency,[2],inactive
same,Potency,[3],inactive
same,Potency,[4],inactive
same,Potency,[5]; [11],inactive
Nc1cccnc1,Potency,[1],inactive
same,Potency,[2],inactive
same,Potency,[3],inactive
same,Potency,[4],inactive
same,Potency,[5]; [11],inactive
CCN(N=O)C(N)=O,Potency,[1],inactive
same,Potency,[2],inactive
same,Potency,[3],inactive
same,Potency,[4],inactive
same,Potency,[5]; [11],inactive
Nc1ccc(Cl)cc1N,Potency,[1],inactive
same,Potency,[2],inactive
same,Potency,[3],inactive
same,Potency,[4],inactive
same,Potency,[5]; [11],1.6 µM (active) and 545 nM (active)
same,outcome,[6],inactive
same,Potency,[7],inactive
same,Potency,[8],5.88 µM (active)
same,Potency,[9],inactive
same,Potency,[10],inactive
O=C(CCl)c1ccccc1,Potency,[1],inactive
same,Potency,[2],inactive
same,Potency,[3],inactive
same,Potency,[4],inactive
same,Potency,[5]; [11],inactive
O=[N+]([O-])c1c(Cl)c(Cl)c(Cl)c(Cl)c1Cl,Potency,[1],6.89 µM (active) and inactive
same,Potency,[2],inactive
same,Potency,[3],inactive
same,Potency,[4],inactive
same,Potency,[5]; [11],inactive
c1ccc(-c2cccc(-c3ccccc3)c2)cc1,Potency,[1],inactive
same,Potency,[2],inactive
same,Potency,[3],inactive
same,Potency,[4],inactive
same,Potency,[5]; [11],6.93 µM (active) and 4.86 µM (active)
CC(C)N(C(=O)SCC(Cl)=C(Cl)Cl)C(C)C,Potency,[1],inactive
same,Potency,[2],inactive
same,Potency,[3],inactive
same,Potency,[4],inactive
same,Potency,[5]; [11],inactive
CC1(C)C(C=C(Cl)Cl)C1C(=O)OC(C#N)c1cccc(Oc2ccccc2)c1 (stereo not drawn),Potency,[1],inactive
same,Potency,[2],inactive
same,Potency,[3],inactive
same,Potency,[4],inactive
same,Potency,[5]; [11],inactive
CCOC(=O)C(C)OC(=O)c1cc(Oc2ccc(C(F)(F)F)cc2Cl)ccc1[N+](=O)[O-] (stereo not drawn),Potency,[1],inactive
same,Potency,[2],inactive
same,Potency,[3],inactive
same,Potency,[4],inactive
same,Potency,[5]; [11],inactive
O=C(O)CC[N+](=O)[O-],Potency,[1],inactive
same,Potency,[2],inactive
same,Potency,[3],inactive
same,Potency,[4],inactive
same,Potency,[5]; [11],inactive
same,outcome,[6],inactive
same,Potency,[10],inactive
S=C1NCCN1,Potency,[1],inactive
same,Potency,[2],inactive
same,Potency,[3],inactive
same,Potency,[4],inactive
same,Potency,[5]; [11],inactive
CNC(=O)N(C)c1nnc(C(C)(C)C)s1,Potency,[1],inactive
same,Potency,[2],inactive
same,Potency,[3],inactive
same,Potency,[4],inactive
same,Potency,[5]; [11],inactive
CC(C)c1ccc(CO)cc1,Potency,[1],inactive
same,Potency,[2],inactive
same,Potency,[3],inactive
same,Potency,[4],inactive
same,Potency,[5]; [11],inactive
CN(C)c1ccc(C(=O)c2ccc(N(C)C)cc2)cc1,Potency,[1],inactive
same,Potency,[2],inactive
same,Potency,[3],inactive
same,Potency,[4],inactive
same,Potency,[5]; [11],1.21 µM (active) and 1.22 µM (active)
CCN(CC)C(=O)/C(Cl)=C(\C)OP(=O)(OC)OC,Potency,[1],inactive
same,Potency,[2],inactive
same,Potency,[3],inactive
same,Potency,[4],inactive
same,Potency,[5]; [11],inactive
CCCCCCOC(=O)c1ccccc1C(=O)OCCCCCC,Potency,[1],inactive
same,Potency,[2],inactive
same,Potency,[3],inactive
same,Potency,[4],inactive
same,Potency,[5]; [11],inactive
C1=Cc2cccc3cccc1c23,Potency,[1],inactive
same,Potency,[2],inactive
same,Potency,[3],inactive
same,Potency,[4],inactive
same,Potency,[5]; [11],inactive
CCCCOCCOP(=O)(OCCOCCCC)OCCOCCCC,Potency,[1],inactive
same,Potency,[2],inactive
same,Potency,[3],inactive
same,Potency,[4],inactive
same,Potency,[5]; [11],inactive
O=P(O)(O)CCCl,Potency,[1],inactive
same,Potency,[2],inactive
same,Potency,[3],inactive
same,Potency,[4],inactive
same,Potency,[5]; [11],inactive
Nn1cnnc1,Potency,[1],inactive
same,Potency,[2],inactive
same,Potency,[3],inactive
same,Potency,[4],inactive
same,Potency,[5]; [11],inactive
